Sampled rows, rich in hits. Any-hit rate of the full collection: about 5.4%.
ALR H2O2 inh: inhibitors of human sulfhydryl oxidase ALR. P55789. purified ALR, DTT oxidation, H2O2 HRP-luminol luminescence. inhibition, % (concentration not given with the values). 290,000 compounds, 3.8% hits;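 active = mean replicate inhibition above about 79%, with every replicate also reaching it, limit read from the data; inconclusive = only one of the two criteria met; inactive = mean below limit and not every replicate reaching it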
Target sequence (P55789 whole entry, looked up): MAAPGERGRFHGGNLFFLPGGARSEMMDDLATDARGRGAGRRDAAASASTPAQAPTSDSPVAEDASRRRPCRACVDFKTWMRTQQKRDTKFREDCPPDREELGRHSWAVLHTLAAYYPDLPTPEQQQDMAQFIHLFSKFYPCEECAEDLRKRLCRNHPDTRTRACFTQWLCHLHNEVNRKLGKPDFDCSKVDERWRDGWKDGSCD
Calb FLC: affects C. albicans growth with fluconazole; C. albicans CaCi-2 (fluconazole-resistant clinical isolate) + fluconazole, Alamar Blue growth, 48 h; growth inhibition, % (no concentration beside the values); 300,000 compounds, 0.57% hits; AID 1979;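 active = growth inhibition above about 58% in most replicates, limit read from the data, passing the limit was not always enough; inconclusive = exactly half the replicates above a set limit; inactive = most replicates below a set limit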;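 also: all wells also contain fluconazole at 8 µg/ml as a sub-toxic cotreatment; 0% = median of DMSO wells and 100% = median of geldanamycin control wells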
CSC inhib: cancer stem cell inhibition; 300,000 compounds, 1.1% hits; cancer stem cell-like cells viability, luminescence; inhibition, % at 7.5 µM; in the data active = inhibition above about 75%; inconclusive = no clear call, values can overlap the other calls; tested in HMLE shEcad cells
PP5 primary: PP5 (human) phosphatase inhibition. 320,000 compounds, 0.18% hits. inhibition, % at 6.7 µM. purified PP5c, OMFP substrate fluorescence;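 active = inhibition above the campaign's mean inhibition across all tested compounds plus 3 SD, cut at about 9.5% in these data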;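 also: 0% = DMSO only and 100% = 100 µM cantharidin control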
Target sequence (P53041 whole entry, looked up): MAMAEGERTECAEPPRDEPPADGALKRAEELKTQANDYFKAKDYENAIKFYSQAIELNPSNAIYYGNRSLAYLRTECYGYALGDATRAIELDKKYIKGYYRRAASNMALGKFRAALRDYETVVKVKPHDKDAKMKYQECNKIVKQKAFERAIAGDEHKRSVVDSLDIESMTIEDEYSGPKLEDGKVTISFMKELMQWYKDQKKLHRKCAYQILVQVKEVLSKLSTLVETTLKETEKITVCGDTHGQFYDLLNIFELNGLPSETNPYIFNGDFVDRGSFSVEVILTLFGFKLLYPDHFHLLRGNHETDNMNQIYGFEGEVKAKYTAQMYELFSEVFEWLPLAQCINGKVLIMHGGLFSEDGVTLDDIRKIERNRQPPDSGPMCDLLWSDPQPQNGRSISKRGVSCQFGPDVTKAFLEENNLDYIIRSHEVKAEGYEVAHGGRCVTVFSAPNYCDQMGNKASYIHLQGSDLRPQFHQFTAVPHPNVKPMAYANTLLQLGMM
PP1 inh: blocks human PP1-alpha phosphatase, a PP5 counter-screen; purified PP1alpha, OMFP fluorescence; inhibition, % at 6.7 µM; 320,000 compounds, 0.9% hits; P62136;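 active = inhibition above the mean inhibition of all tested compounds plus 3 SD, computed separately for each screening campaign, cut at about 15% in these data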
The depositor's hits bear a star; ? = inconclusive; nt = no result given.

SMILES | ALR H2O2 inh | Calb FLC | CSC inhib | PP5 primary | PP1 inh
O=C(O)CC(SCC(=O)Nc1ccc(S(=O)(=O)N2CCCC2)cc1)C(=O)O (stereo not drawn) | 99.5* | -22.3 | 8.0 | -1.4 | -1.5
S=c1[nH]nc(-c2ccc(Br)cc2)n1-c1ccc(Br)cc1 | ? | 5.7 | -23.5 | 0.1 | 7.0
CN(C)c1ccc(NC(=O)CN2CCc3ccccc3C2)cc1 | 99.4* | -8.5 | -14.0 | 2.8 | 2.5
CNC(=O)/C(C#N)=C/c1ccc(OCCOc2ccccc2)cc1 | -4.3 | -1.9 | -26.1 | nt | nt
O=c1c2ccccc2nc(/C=C/c2ccc([N+](=O)[O-])cc2)n1CCCO | 1.2 | 16.4 | -7.6 | 1.3 | 10.2
Cc1sc2ncnc(SC(C)C(=O)N3c4ccccc4Sc4ccccc43)c2c1C (stereo not drawn) | -5.0 | -0.1 | ? | 2.0 | -11.6
O=S(=O)(Nc1cccc(-c2ccc(N3CCCCCC3)nn2)c1)c1ccc(C(F)(F)F)cc1 | 1.1 | 11.4 | 27.2 | 3.5 | 16.6*
COc1cc(/C=C/C(=O)c2ccc3c(c2)OCO3)cc(Cl)c1O | 5.6 | 3.9 | 113.1* | -6.3 | -6.9
O=C(Nc1cccnc1)C1OCCc2ccccc21 (stereo not drawn) | nt | -0.9 | -4.3 | 1.6 | 0.6
CC(NC(=O)CSc1nc(C2CC2)n(-c2ccccc2)n1)c1ccco1 (stereo not drawn) | nt | nt | nt | 2.2 | -2.4
CC(C)Oc1cccc(C(=O)Nc2ccc(N3CCN(C)CC3)cc2)c1 | -3.2 | -7.2 | 25.7 | 2.4 | -3.5
CCN1C(=O)[C@H]2[C@@H](c3ccc(-c4ccc5c(c4)OCO5)cc3)N[C@@](Cc3ccccc3)(C(=O)OC)[C@H]2C1=O | -1.6 | nt | nt | nt | nt
CCOc1ccccc1NC(=O)C1C2C=CC(C2)C1C(=O)O (stereo not drawn) | -8.3 | -1.0 | -4.7 | 1.2 | -2.5
CC(=O)C1=C(O)C(=O)N(c2ccc(Br)cn2)C1c1ccc(Br)cc1 (stereo not drawn) | 97.1* | 2.4 | -4.1 | 0.0 | 9.1
CCc1ccc2c(c1)c(N=NC1=NC(=O)CS1)c(O)n2CC | 17.3 | ? | 25.5 | 2.5 | -1.4
O=C(COC(=O)CC1CCCC1)Nc1cc2c(cc1Cl)C(=O)c1ccccc1C2=O | -5.6 | 5.5 | 22.6 | 3.4 | 1.8
C=CCC(Nc1ccccc1)c1ccc(OC)c(OC)c1 (stereo not drawn) | 96.4* | -4.4 | -14.8 | -1.4 | -4.4
CCOC(=O)N1CCN(C(=O)c2ccc(N(C)S(=O)(=O)c3ccc(C)cc3)cc2)CC1 | -6.3 | 4.1 | 45.9 | 0.9 | -1.6
COc1ccccc1-c1coc2cc(OC(=O)N3CCOCC3)ccc2c1=O | -17.7 | 7.6 | -6.5 | 0.0 | 0.5
COc1cc(C)nc(Oc2ccc(OCCOc3ccccc3)nn2)n1 | nt | 11.1 | -10.9 | -0.5 | -2.4
CN(C)c1ccc(NC(=O)CCN2CCN(c3ccccn3)CC2)cc1 | 99.0* | -15.9 | -18.9 | -1.2 | -4.2
Cn1nnnc1SCC(=O)NC1CCCCC1 | -1.0 | -8.4 | 4.4 | 0.7 | 1.2
CCCn1c(C(C)NC(=O)c2ccccc2)n[nH]c1=S (stereo not drawn) | 94.3* | 2.3 | -9.9 | 0.4 | -4.2
CCOC(=O)C1C(=O)CC(C)(O)C(C(=O)OCC)C1c1ccc(OC)cc1 (stereo not drawn) | -5.5 | -3.2 | -4.9 | -0.2 | -4.4
CC1(c2ccccc2)CC(C)(C)N2C(=O)/C(=C3\SC(=S)NC3=O)c3cccc1c32 (stereo not drawn) | -25.9 | -3.0 | 105.1* | -0.8 | -2.6
SMILES | ALR H2O2 inh | Calb FLC | CSC inhib | PP5 primary | PP1 inh
Cc1cc(S(=O)(=O)N2CCN(C(=O)c3ccco3)CC2)ccc1F | -5.0 | -1.1 | -8.8 | -2.3 | -4.1
COc1ccc(/C=C/C(=O)c2ccc(O)cc2)cc1 | 97.4* | 18.5 | -3.6 | 2.5 | -6.5
COc1cc(CNc2ncn[nH]2)ccc1OCC(=O)NC(C)(C)C | -2.6 | -8.3 | 10.7 | -0.6 | -4.3
O=C(CSc1nc2ccccc2c(=O)n1-c1ccccc1)N/N=C/C=C/c1ccccc1[N+](=O)[O-] | -1.6 | 46.7 | 77.6* | 1.6 | 10.0
CC(=O)C1=C(O)C(=O)N(c2ccc(O)cc2)C1c1ccc([N+](=O)[O-])cc1 (stereo not drawn) | 81.8* | 7.2 | -13.9 | -1.8 | 6.2
Cc1c(CCCC(=O)O)sc(N)c1C(=O)c1cccc(C(F)(F)F)c1 | 96.3* | 0.6 | nt | 0.7 | 0.6
CCN(CC)CCN1c2ccccc2Sc2ccccc21 | 99.7* | -22.4 | 7.0 | 1.3 | 3.9
CC(=O)NC1(c2nnnn2CCOC(=O)Nc2ccc(Cl)cc2)CCCCC1 | nt | -1.1 | 6.7 | 1.5 | -0.4
CC1CCCN(CCCOc2ccc(Br)cc2Cl)C1 (stereo not drawn) | -24.0 | -19.6 | 193.7* | 2.2 | -2.6
S=C(Nc1ccc(Cl)cc1)Nc1ccc2cn[nH]c2c1 | -12.0 | 4.4 | -8.3 | 1.1 | -4.8
Cc1ccccc1-n1c(SCC(=O)N/N=C/C=C/c2ccccc2[N+](=O)[O-])nc2ccccc2c1=O | 1.6 | 18.4 | ? | -1.9 | 16.9*
O=C(CN1C(=O)/C(=C2/SC(=S)N(CCS(=O)(=O)O)C2=O)c2ccccc21)Nc1cccc(C(F)(F)F)c1 | -6.6 | nt | -1.1 | nt | nt
COC(=O)c1cccc(Cn2c(Cl)c(/C=N/NC(=O)c3ccccc3Cl)sc2=O)c1 | -2.4 | 35.0 | -4.3 | 1.9 | 6.2
Oc1ccc(-c2csc(-c3cccnc3)n2)cc1O | 5.2 | -12.7 | 54.4 | 1.9 | -3.3
CCN(CC)c1cccc(OC2=NS(=O)(=O)c3ccccc32)c1 | 99.0* | 67.6 | -11.2 | -0.2 | 1.9
CC1=C(C)CS(=O)N(S(=O)(=O)c2ccc(Cl)cc2)C1 (stereo not drawn) | 99.3* | -3.8 | 8.9 | 2.2 | -1.7
CCN(Cc1ccccc1)S(=O)(=O)c1ccc(C(=O)N(CCCN(C)C)c2nc3cc(C)cc(C)c3s2)cc1 | -14.2 | 4.0 | 101.5* | 3.6 | 15.8*
O=Cc1ccc(O)c(O)c1 | 99.0* | nt | 22.0 | 0.5 | -1.0
O=[N+]([O-])c1ccc(NC(=S)NCCc2ccccc2)cc1 | -8.7 | -28.1 | 52.6 | 3.6 | 4.2
C/C(O)=C(\C#N)c1nc2ccccc2[nH]1 | -3.4 | 0.3 | 8.1 | -0.8 | 2.0
CCCCCC(=O)NC(=S)Nc1cccc(C(C)=O)c1 | -3.6 | ? | -2.0 | -3.2 | -0.7
Cc1c(C)c2cccnc2c2ncccc12 | -14.4 | nt | nt | 4.8 | 16.4*
CC1(C)CC(NC(=O)c2ccccc2)CC(C)(C)N1 | nt | -8.5 | -10.8 | 1.2 | 2.1
C=CCn1c(-c2sccc2C)n[nH]c1=S | 94.8* | 2.4 | 10.2 | -10.3 | -5.8
COc1ccc(-c2csc(Nc3ccc(S(=O)(=O)Nc4cc(C)on4)cc3)n2)cc1C | 98.9* | -17.8 | 16.8 | 4.9 | 6.6
SMILES | ALR H2O2 inh | Calb FLC | CSC inhib | PP5 primary | PP1 inh
Brc1ccc(-c2csc(NC3=NCCCCC3)n2)cc1 | -3.2 | 7.2 | 17.4 | 0.6 | -1.1
O=C(COc1ccccc1F)OCC(=O)c1ccc([N+](=O)[O-])cc1 | 79.2* | nt | 0.0 | nt | nt
CCn1cnc2c1c(=O)n(CC(=O)Nc1cc(C)on1)c(=O)n2Cc1ccccc1 | -5.9 | 1.0 | -25.5 | 0.9 | -1.3
Cc1nc(SCC(=O)c2ccc(F)cc2)c([N+](=O)[O-])[nH]1 | 93.3* | 0.6 | 5.0 | -3.0 | -3.5
CCn1nc(NS(=O)(=O)c2ccc([N+](=O)[O-])cc2)c2cc3ccc(C)cc3nc21 | 21.4 | 34.8 | 20.2 | 2.6 | -4.2
O=S(=O)(Cc1ccccc1)N(O)c1ccccc1 | 98.9* | 0.7 | -0.4 | 0.7 | -2.4
c1ccc(CSC2=NNC(c3ccccn3)S2)cc1 (stereo not drawn) | 2.2 | 4.6 | 124.6* | -0.5 | 4.0
